# Assay results published in PubChem BioAssay (NCI).
# The panel holds about 83,000 compounds, 20% with a hit somewhere; the sample as a whole holds those more often.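 Percent growth is the endpoint: 0 to 100 indicates growth inhibition (40 means 60% inhibition), 0 means no net growth, and negative values indicate cell death.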 A number with no mark means an inactive call. The source made the active and inactive calls.
# System: OVCAR-4 ovarian
# Experiment: NCI-60 one-dose screen, 48 h (100 = growth as untreated, 0 = no growth, -100 = all killed)
# Conditions: 10 µM unless noted
# Protocol: Growth inhibition of the OVCAR-4 human tumor cell line is measured as a screen for anti-cancer activity. Cells are grown in 96 well plates and exposed to the test compound for 48 hours. Compounds are tested at a single concentration, which is 10^-5 M for most compounds. The reported endpoint is percent growth (GI% or GIPRCNT), where numbers from 0 - 100% represent growth inhibition, and numbers from -100% - 0 represent cell death. For example, a value of 40 represents 60% growth inhibition. A value of 0 means no net growth occurred over the course of the experiment. A value of -40 indicates 40% of cells at the beginning of the experiment died by the end of the experiment. A value of -100 means all cells are dead at the end of the experiment.
# NCI-60 Human Tumor Cell Lines Screen was performed using the standard one-dose NCI protocol, which is described in more detail at https://dtp.cancer.gov/discovery_development/nci-60/default.htm.
# Compounds with GIPRCNT values below 10 were considered active. Activity score was based on GIPRCNT using the following formula: […]
# Score is 0 for GIPRCNT values of 100 or above, 50 for GIPRCNT values of 0, and 100 for GIPRCNT values of -100.
row,SMILES,growth
1,Cc1ccc(N2C3c4ccccc4N(S(=O)(=O)c4ccc(C)cc4)C2c2ccccc2N3S(=O)(=O)c2ccc(C)cc2)cc1,93.9%
2,COc1ccc(/C(=C\c2cc(OC)c(OC)c(OC)c2)C(=O)N2CCCNCC2)cc1,112%
3,CCOC(=O)c1c(NC(=O)c2ccccc2)sc2c(O)c(CN(CC)CC)ccc12,42.8%
4,C#CC[C@@H]1C[C@]2(C)[C@H]3CC[C@@H]4[C@H]5C(C(=C)C)CC[C@]5(C(=O)NCCCCN)CC[C@@]4(C)[C@]3(C)CC[C@H]2C(C)(C)[C@H]1OC(C)=O (stereo not given in full),-61.8% (active)
5,Clc1cc(Br)ccc1-c1ccc(CNCC2CCNCC2)o1,-40.7% (active)
6,CN(C)c1ccc(/C=C(\C#N)c2nc3ccccc3n2C)cc1,55.2%
7,O=S(=O)(NCC[C@@H]1C[C@H]1c1ccc2ccccc2c1)c1ccc(C(F)(F)F)cc1,79.6%
8,COc1ccc2[nH]cc(/C=C3\C(=O)Nc4ccccc43)c2c1,54.6%
9,COc1cc(C2CC(c3ccc(Nc4ccnc5cc(Cl)ccc45)cc3)=NN2c2ccccc2)cc(OC)c1OC (stereo not given),123%
10,NC(N)=N/N=C/c1ccccc1,101%
11,COC(=O)C(C)NC1=C(Cl)C(=O)C(NC(C)C(=O)OC)=C(Cl)C1=O (stereo not given),78.6%
12,Cc1c(-c2ccc(-c3ccccc3F)cc2)nc2ccc(F)cc2c1C(=O)O,75.1%
13,CN1CCN(Cc2ccc(NC(=O)c3ccc(C#N)c(C#Cc4cnc(N)c5ncccc45)c3)cc2C(F)(F)F)CC1,75.2%
14,COc1c(-c2cc(-c3ccc(C)o3)[nH]c(=O)n2)c(O)cc2occc12,72.4%
15,Cc1cc(NC(=O)c2ccc(N)cc2)ccc1N=Nc1ccc2cc(S(=O)(=O)O)cc(S(=O)(=O)O)c2c1,117%
16,O=C(CS)OCC(COC(=O)CS)(COC(=O)CS)COC(=O)CS,83.6%
17,O=C(NCCNC(=O)c1cc(S(=O)(=O)NCCc2ccccc2)c(O)c(O)c1O)c1cc(S(=O)(=O)NCCc2ccccc2)c(O)c(O)c1O,62.3%
18,CCCCc1n(Cc2ccc3ccccc3n2)cc[n+]1Cc1ccc2ccccc2n1,14%
19,CCC(=O)NC(O)C(Cl)(Cl)C(C)Cl (stereo not given),109%
20,Nc1nc(N)c2c(n1)NC(c1sc(Cl)nc1Cl)CC(c1ccccc1)=N2 (stereo not given),94%

row,SMILES,growth
1,CNCc1ccccc1CN(CC(=O)Nc1ccc2c(c1)CC1(C2)C(=O)Nc2ncccc21)C(=O)C(C)(C)C (stereo not given),104%
2,COc1ccc2[nH]c(O)c(/C=c3/ccc4c(c3)N=C(c3ccc(C(F)(F)F)cc3)N=4)c2c1,80.5%
3,CCCCNCC(O)c1cc2c(Cl)cc(Cl)cc2c2cc(C(F)(F)F)ccc12 (stereo not given),-89.7% (active)
4,CCNC(=S)N(Cc1ccccc1)Cc1ccccc1,124%
5,Cc1cc(-c2nnc(/C=C/c3ccc4c(c3)OCO4)o2)n[nH]1,96.8%
6,CCCCCCCCCCCCCC(=S)NCCCC[C@H](NC(=O)OCc1ccccc1)C(=O)Nc1ccccc1,54.6%
7,Cc1ccc2cc3c(NC(=O)c4cccnc4)nn(C)c3nc2c1,97.1%
8,COc1ccc(-c2nsc3c2NC(=O)CC3c2cccc(F)c2)cc1 (stereo not given),92.1%
9,CC(=O)OC1Oc2cc(C)c(C)cc2-c2oc(=O)c(-c3ccc(F)cc3)cc21 (stereo not given),73.2%
10,Cc1ccc(C2CC(c3cccs3)=NN2c2ccc(S(N)(=O)=O)cc2)s1 (stereo not given),110%
11,CCCN(CCC)CC(O)COc1ccccc1C(=O)Nc1ccccc1 (stereo not given),85%
12,COC(=O)CNS(=O)(=O)c1ccc2c(c1)Cc1cc(S(=O)(=O)NCC(=O)OC)ccc1-2,102%
13,O=C(C(Br)C(Br)c1ccccc1)C(Br)C(Br)c1ccccc1 (stereo not given),34.9%
14,COc1ccc2[nH]c(O)c(/C=c3/ccc4c(c3)N=C(c3ccc(F)cc3)N=4)c2c1,-38.2% (active)
15,COc1cc(-c2nc(-c3nc4cc(C(=O)c5ccccc5)ccc4[nH]3)cc3c2[nH]c2ccccc23)cc(OC)c1OC,96.8%
16,COc1ccc2c(c1)N(CCO)C1=C(C(=O)OC1)C2c1cccc(Br)c1 (stereo not given),52.6%
17,O=C(C(=O)c1cccnc1)c1cccnc1,101%
18,C=CCn1c(SCC(=O)Nc2ccc(C(=O)/C=C/c3ccccc3)cc2)nnc1-c1ccc(OC)c(OC)c1,72.5%
19,CN(C)CCOc1nc2c3ccncc3cc(-c3cccc(Cl)c3)c2c2cnccc12,33.5%
20,CCOC(=O)C(Nc1ccccc1)C(=O)OCC,93%
